Measured values published in PubChem BioAssay (Tox21).
Inconclusive results are not listed. Entries that show only a call come without a potency. Activity calls are given as the source filed them. Unless noted, calls come from the whole dose curve.

What was measured:
[1] = Nuclear factor erythroid 2-related factor 2/antioxidant responsive element (Nrf2/ARE) small molecule agonists: qHTS cell viability counter screen in human keratinocytes (AID 1919968; active = well fitted curve in the direction sought with a large enough effect in the repeat runs; an effect the other way counts as inactive or inconclusive; note: nearly all actives have a fitted effect of over 55% in size; note: potency is the fitted concentration of half-maximal effect)
Procedure, shortened: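 Cells of the KeratinoSens line were plated at 1,500 per well and left for 5 h before compound transfer from DMSO stocks. After a 23 h incubation (37 C, 5% CO2), CellTiter-Fluor was added. Signal was taken as fluorescence intensity 1 h later.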

[2] = Nuclear factor erythroid 2-related factor 2/antioxidant responsive element (Nrf2/ARE) small molecule agonists: luciferase reporter gene qHTS assay in human keratinocytes (AID 1919969); note: nearly all actives have a fitted effect of over 35% in size; note: potency is the fitted concentration of half-maximal effect
[3] = target: Gonadotropin-releasing hormone receptor (Homo sapiens) (UniProt P30968); experiment: Human gonadotropin-releasing hormone receptor (GnRHR) small molecule agonists, calcium flux assay in GnRHR-HEK293 cells (AID 1920063); note: nearly all actives have a fitted effect of over 35% in size
Sequence of Gonadotropin-releasing hormone receptor (Homo sapiens) (P30968 whole entry, looked up): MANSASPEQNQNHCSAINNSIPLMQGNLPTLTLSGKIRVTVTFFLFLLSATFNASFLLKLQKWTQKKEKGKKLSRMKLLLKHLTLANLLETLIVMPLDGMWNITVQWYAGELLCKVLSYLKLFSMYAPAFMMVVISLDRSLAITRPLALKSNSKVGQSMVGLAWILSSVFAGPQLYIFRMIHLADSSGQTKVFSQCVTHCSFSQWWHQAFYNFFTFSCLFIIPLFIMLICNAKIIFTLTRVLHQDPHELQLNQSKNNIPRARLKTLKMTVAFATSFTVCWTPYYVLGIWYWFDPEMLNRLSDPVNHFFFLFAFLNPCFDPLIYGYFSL
Procedure, shortened: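 Compounds dissolved in DMSO are pin-transferred onto dye-loaded GnRHR-HEK293 cells, which were seeded 18 h before at 37 C/5% CO2. Calcium signal is read as fluorescence intensity at 1 s intervals for 3 min.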

[4] = target: KiSS-1 receptor (Homo sapiens) (UniProt Q969F8); experiment: Human kisspeptin (KISS1R) small molecule agonists, calcium flux assay in KISS1R-HEK293 cells (AID 1920064; active = well fitted curve in the direction sought with a large enough effect in the repeat runs; an effect the other way counts as inactive or inconclusive)
Sequence of KiSS-1 receptor (Homo sapiens) (Q969F8 whole entry, looked up): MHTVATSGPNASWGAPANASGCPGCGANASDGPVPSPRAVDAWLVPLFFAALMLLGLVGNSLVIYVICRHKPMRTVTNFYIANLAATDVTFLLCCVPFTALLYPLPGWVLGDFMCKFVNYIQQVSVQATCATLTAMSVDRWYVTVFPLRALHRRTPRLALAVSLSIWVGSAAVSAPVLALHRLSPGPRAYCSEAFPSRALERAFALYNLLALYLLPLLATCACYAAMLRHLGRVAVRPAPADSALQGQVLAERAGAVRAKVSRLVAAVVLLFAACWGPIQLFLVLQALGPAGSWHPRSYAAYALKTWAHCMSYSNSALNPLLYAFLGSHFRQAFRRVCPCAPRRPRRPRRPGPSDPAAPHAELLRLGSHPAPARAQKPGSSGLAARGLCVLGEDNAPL
Procedure, shortened: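 Cell line: HEK293, stable human KISS1R. Dye loading 1 h at 37 C after 18 h culture. Read: kinetic fluorescence, 480/540 nm, 3 min at 1 s intervals.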

[5] = G protein-coupled receptor (GPCR) small molecule agonists, calcium flux assay: HEK293 wild type cell line counter screen (AID 1920065)
Procedure, shortened: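 Tox21 10K compounds, 15 concentrations each in triplicate, pin-transferred in DMSO onto dye-loaded cells; kinetic read at 480/540 nm for 3 min, 1 s intervals.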

[6] = p53 small molecule agonists, cell-based qHTS assay with human liver microsomes (AID 1963577)
Procedure, shortened: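 Compounds act here after metabolic activation: human liver microsomes and NADPH, both at 0.5 mg/mL final, were co-added to p53RE-bla cells. Incubation ran 16 h at 37 C, followed by LiveBLAzer detection.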

[7] = p53 small molecule agonists, cell-based qHTS assay with rat liver microsomes (AID 1963578)
Procedure, shortened: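 Read-out is beta-lactamase reporter fluorescence (LiveBLAzer, 2 h, room temperature, dark) in p53RE-bla cells treated 16 h at 37 C with compound, rat liver microsomes and NADPH, both 0.5 mg/mL final.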

[8] = p53 small molecule agonists, cell-based qHTS assay with human liver microsomes: qHTS cell viability counter screen (AID 1963579); note: nearly all actives have a fitted effect of over 45% in size; note: potency is the fitted concentration of half-maximal effect
Procedure, shortened: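 Cells carrying the p53 response-element beta-lactamase reporter are treated for 16 h at 37 C with test compounds in the presence of human liver microsomes and NADPH (both 0.5 mg/mL final); ATP-based CellTiter-Glo luminescence then reports viability.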

[9] = p53 small molecule agonists, cell-based qHTS assay with rat liver microsomes: qHTS cell viability counter screen (AID 1963580); note: nearly all actives have a fitted effect of over 45% in size; note: potency is the fitted concentration of half-maximal effect
Procedure, shortened: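 Rat liver microsome (0.5 mg/mL final) and NADPH (0.5 mg/mL final) co-incubation with compounds for 16 h at 37 C on HCT-116 p53RE-bla cells; cytotoxicity taken from intracellular ATP luminescence.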

[10] = p53 small molecule agonists, cell-based qHTS assay: qHTS cell viability counter screen (AID 1963581); note: nearly all actives have a fitted effect of over 45% in size; note: potency is the fitted concentration of half-maximal effect
Procedure, shortened: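 ATP content measured by luminescence in HCT-116 p53RE-bla cells treated 16 h at 37 C, same wells as the reporter screen.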

[11] = target: 5-hydroxytryptamine receptor 2A (Homo sapiens) (UniProt P28223); experiment: 5-hydroxytryptamine receptor 2A (HTR2A) small molecule antagonists, cell-based qHTS assay (AID 1963586); note: nearly all actives have a fitted effect of over 45% in size; note: potency is the fitted concentration of half-maximal effect
Sequence of 5-hydroxytryptamine receptor 2A (Homo sapiens) (P28223 whole entry, looked up): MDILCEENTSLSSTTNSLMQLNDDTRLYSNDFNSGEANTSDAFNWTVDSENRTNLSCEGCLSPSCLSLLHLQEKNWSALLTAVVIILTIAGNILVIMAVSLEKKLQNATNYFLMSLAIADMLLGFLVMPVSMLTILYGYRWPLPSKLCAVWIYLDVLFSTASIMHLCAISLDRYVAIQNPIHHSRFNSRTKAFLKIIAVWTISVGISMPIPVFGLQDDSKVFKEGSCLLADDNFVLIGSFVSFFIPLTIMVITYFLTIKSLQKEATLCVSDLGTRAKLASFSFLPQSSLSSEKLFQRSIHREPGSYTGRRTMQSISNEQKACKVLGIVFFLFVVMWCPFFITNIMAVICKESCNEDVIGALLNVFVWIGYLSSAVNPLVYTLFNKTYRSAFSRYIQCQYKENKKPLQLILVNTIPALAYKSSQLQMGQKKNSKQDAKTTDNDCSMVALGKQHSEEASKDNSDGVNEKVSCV
Procedure, shortened: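 CHO cells stably expressing human HTR2A were plated for 18 h at 37 C, then loaded with calcium dye for 1 h. Compounds were preincubated 5 min at room temperature before DOI (4 nM solution) was added. Kinetic fluorescence was read for 3 min.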

[12] = target: 5-hydroxytryptamine receptor 2A (Homo sapiens) (UniProt P28223); experiment: 5-hydroxytryptamine receptor 2A (HTR2A) small molecule agonists, cell-based qHTS assay (AID 1963587); note: nearly all actives have a fitted effect of over 30% in size
Procedure, shortened: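 Kinetic calcium-flux fluorescence (2 min, 1 sec intervals) after compound addition in agonist mode. HTR2A-CHO cells were cultured 18 h, then dye-loaded 1 h at 37 C.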

[13] = target: Muscarinic acetylcholine receptor M1 (Homo sapiens) (UniProt P11229); experiment: Cholinergic receptor muscarinic 1 (CHRM1) small molecule antagonists, cell-based qHTS assay (AID 1963588); note: nearly all actives have a fitted effect of over 40% in size
Sequence of Muscarinic acetylcholine receptor M1 (Homo sapiens) (P11229 whole entry, looked up): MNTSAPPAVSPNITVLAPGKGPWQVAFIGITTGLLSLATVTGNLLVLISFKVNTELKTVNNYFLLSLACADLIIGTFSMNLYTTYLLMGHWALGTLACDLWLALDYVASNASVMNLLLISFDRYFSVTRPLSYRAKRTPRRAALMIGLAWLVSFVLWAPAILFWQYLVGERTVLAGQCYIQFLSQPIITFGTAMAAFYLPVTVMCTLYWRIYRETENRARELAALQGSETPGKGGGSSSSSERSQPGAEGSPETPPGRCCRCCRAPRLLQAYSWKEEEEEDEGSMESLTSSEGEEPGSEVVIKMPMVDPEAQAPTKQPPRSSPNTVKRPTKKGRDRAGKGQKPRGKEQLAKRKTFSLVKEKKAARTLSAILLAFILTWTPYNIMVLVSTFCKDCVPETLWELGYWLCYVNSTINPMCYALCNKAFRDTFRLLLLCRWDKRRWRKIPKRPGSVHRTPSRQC
Procedure, shortened: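 Compounds were tested at 15 concentrations in three independent runs. Dye-loaded CHRM1-CHO cells were exposed 5 min at room temperature before stimulation by acetylcholine added at 50nM. Intracellular calcium was read kinetically on FDSS for 3 min.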

[14] = target: Muscarinic acetylcholine receptor M1 (Homo sapiens) (UniProt P11229); experiment: Cholinergic receptor muscarinic 1 (CHRM1) small molecule agonists, cell-based qHTS assay (AID 1963589); note: nearly all actives have a fitted effect of over 35% in size
Procedure, shortened: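 Homogeneous fluorescence calcium flux, agonist mode. Human M1-expressing CHO cells; compound dosed at 15 concentrations, three independent runs; signal sampled every 1 sec.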

[15] = target: Beta-2 adrenergic receptor (Homo sapiens) (UniProt P07550); experiment: Adrenergic beta2 receptor (ADRB2) small molecule antagonists, cell-based qHTS assay (AID 1963592); note: series mostly up to about 92 µM; nearly all actives have a fitted effect of over 50% in size
Sequence of Beta-2 adrenergic receptor (Homo sapiens) (P07550 whole entry, looked up): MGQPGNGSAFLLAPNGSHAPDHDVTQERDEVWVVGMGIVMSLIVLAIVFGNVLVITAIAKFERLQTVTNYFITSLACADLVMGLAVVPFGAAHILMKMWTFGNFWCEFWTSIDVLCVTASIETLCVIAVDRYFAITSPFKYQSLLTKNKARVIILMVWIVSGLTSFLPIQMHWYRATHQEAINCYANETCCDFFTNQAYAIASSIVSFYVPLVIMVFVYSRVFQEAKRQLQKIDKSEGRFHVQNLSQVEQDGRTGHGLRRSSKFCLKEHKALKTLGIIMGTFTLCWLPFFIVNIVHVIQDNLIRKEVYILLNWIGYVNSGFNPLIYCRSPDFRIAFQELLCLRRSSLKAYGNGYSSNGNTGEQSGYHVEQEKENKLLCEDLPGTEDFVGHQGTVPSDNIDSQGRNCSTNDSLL
Procedure, shortened: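 Assay format: CHO-ADRB2 cells, 18-20hr seeding at 37C/5% CO2, then compound plus 1nM isoproterenol agonist mix for 0.5hr RT. Homogeneous time-resolved fluorescence cAMP detection after 1hr, expressed as 665/615 nm ratio.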

[16] = target: D(2) dopamine receptor (Homo sapiens) (UniProt P14416); experiment: Dopamine D2 receptor (DRD2) small molecule agonists, cell-based qHTS assay (AID 1963594); note: nearly all actives have a fitted effect of over 35% in size
Sequence of D(2) dopamine receptor (Homo sapiens) (P14416 whole entry, looked up): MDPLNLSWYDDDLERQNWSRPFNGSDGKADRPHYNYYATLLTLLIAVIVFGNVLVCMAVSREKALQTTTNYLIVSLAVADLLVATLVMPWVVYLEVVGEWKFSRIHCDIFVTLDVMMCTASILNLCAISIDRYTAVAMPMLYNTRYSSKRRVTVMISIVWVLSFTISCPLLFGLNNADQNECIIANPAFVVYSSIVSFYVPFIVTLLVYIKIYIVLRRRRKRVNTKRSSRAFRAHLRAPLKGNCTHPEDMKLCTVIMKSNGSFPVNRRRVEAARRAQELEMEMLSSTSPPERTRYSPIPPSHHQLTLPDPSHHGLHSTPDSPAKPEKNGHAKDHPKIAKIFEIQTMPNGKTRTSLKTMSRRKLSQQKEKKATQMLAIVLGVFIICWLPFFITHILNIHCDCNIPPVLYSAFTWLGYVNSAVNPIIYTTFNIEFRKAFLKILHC
Procedure, shortened: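 cAMP accumulation in DRD2-HEK293 cells measured by HTRF after 1 h detection; compounds added 10 min before NKH477 (200nM […]) forskolin-analogue stimulation, 30 min at room temperature, with Ro20-1724 present at 0.1 mM final.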

[17] = target: D(2) dopamine receptor (Homo sapiens) (UniProt P14416); experiment: Dopamine D2 receptor (DRD2) small molecule antagonists, cell-based qHTS assay (AID 1963595; active = well fitted inhibition curve with a large enough effect in the signal ratio in the repeat runs, with a control signal flat; the % refers to the signal ratio)
Procedure, shortened: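 Stable D2 receptor HEK293 line, 24 h after seeding. Compound preincubated 10 min, then quinpirole (12 nM) with forskolin analogue NKH477 (200 nM), 30 min, room temperature. Detection by time-resolved FRET of cAMP.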

[18] = cAMP Responsive Elements (CRE) small molecule antagonists, cell-based qHTS assay (AID 1963591; active = well fitted inhibition curve with a large enough effect in the signal ratio in the repeat runs, not every such curve was filed as active; the % refers to the signal ratio)
Procedure, shortened: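 First, CRE-bla HEK293T cells settled 18 h at 37 C. Next, compound and 0.25 uM final NKH477 were applied for 3 h. Last, LiveBLAzer B/G substrate was loaded for 2 h at room temperature.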

[19] = cAMP Responsive Elements (CRE) small molecule agonists, cell-based qHTS assay (AID 1963590)
Procedure, shortened: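 HEK 293T cells stably bearing CRE-bla were plated at 2,000 cells per well and rested 18 h. Compounds, positive controls or DMSO were added for 3 h at 37 C. LiveBLAzer B/G substrate was then loaded for 2 h at room temperature.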

Row | Compound | Potency [1] | Potency [2] | Potency [3] | outcome [4] | outcome [5] | Potency [6] | Potency [7] | Potency [8] | Potency [9] | Potency [10] | Potency [11] | Potency [12] | Potency [13] | Potency [14] | Potency [15] | Potency [16] | Potency [17] | Potency [18] | Potency [19]
1 | CCCCc1ccc2c(n1)[C@@H](c1ccc(OC)cc1C[C@H](C)C(=O)O)[C@H](C(=O)O)[C@H]2c1ccc2c(c1)OCO2 | inactive | inactive | inactive | inactive | inactive | inactive | inactive | inactive | inactive | inactive | inactive | inactive | inactive | inactive | inactive | inactive | inactive |  | 
2 | Cc1cccc(Oc2ccccc2)c1 | inactive | inactive | inactive | inactive | inactive | inactive | inactive | inactive | inactive | inactive | 0.001 µM (active) | inactive | inactive | inactive | inactive | inactive | inactive | inactive | 
3 | c1cc[nH]c1 | inactive | inactive | inactive | inactive | inactive | inactive | inactive | inactive | inactive | inactive | inactive | inactive | inactive | inactive |  | inactive | inactive | inactive | inactive
4 | CCNc1nc(NC(C)(C)C)nc(OC)n1 | inactive | inactive | inactive | inactive | inactive | inactive | inactive | inactive | inactive | inactive | inactive | inactive | inactive | inactive | inactive | inactive | inactive |  | inactive
5 | O=C1c2ccccc2C(=O)N1CCl | inactive | inactive | inactive | inactive | inactive | inactive | inactive | inactive | inactive | inactive | inactive | inactive | inactive | inactive | inactive |  | inactive |  | inactive
6 | COc1ccc(N)c([N+](=O)[O-])c1 | inactive | inactive | inactive | inactive | inactive | inactive | inactive | inactive | inactive | inactive | inactive | inactive | inactive | inactive | inactive | inactive | inactive | inactive | 
7 | CCO[Si](C)(CCCOCC1CO1)OCC (stereo not given) | inactive | inactive | inactive | inactive | inactive | inactive | inactive | inactive | inactive | inactive | inactive | inactive | inactive | inactive | inactive | inactive | inactive |  | 
8 | CCC(C)(CCCC(C)C)OC(C)=O (stereo not given) | inactive | inactive | inactive | inactive | inactive | inactive | inactive | inactive | inactive | inactive | inactive | inactive | inactive | inactive | inactive | inactive | inactive |  | inactive
9 | C=C/C(C)=C/C/C=C(\C)CCC=C(C)C | inactive | 68.6 µM (active) | inactive | inactive | inactive | inactive | inactive | inactive | inactive | inactive | inactive | inactive | inactive | inactive | inactive | inactive | inactive |  | 
10 | CCCCCC(=O)OCC | inactive | inactive | inactive | inactive | inactive | inactive | inactive | inactive | inactive | inactive | inactive | inactive | inactive | inactive |  | inactive |  | inactive | inactive
11 | Cc1ccc2c(c1[N+](=O)[O-])C(=O)c1ccccc1C2=O | inactive | 16.9 µM (active) | inactive | inactive | inactive | inactive | inactive | inactive | inactive | inactive | inactive | inactive | inactive | inactive | inactive | inactive | inactive |  | 
12 | CCCCCCCC/C=C\CCCCCCCCOCCO | 22.4 µM (active) | inactive | inactive | inactive | inactive | inactive | inactive | 53 µM (active) | 53 µM (active) | 21.1 µM (active) | 24.4 µM (active) | inactive | inactive | inactive | inactive | inactive |  |  | 
13 | COc1ccc(C(=O)c2ccc(OC)cc2O)c(O)c1 | inactive | 69.1 µM (active) | inactive | inactive | inactive | inactive | inactive | inactive | inactive | inactive | inactive | inactive | inactive | inactive | inactive | inactive | inactive | inactive | 
14 | NC(=O)N(O)[C@@H]1C=C[C@H](Oc2cccc(Oc3ccc(F)cc3)c2)C1 | inactive | 61.1 µM (active) | inactive | inactive | inactive | inactive | inactive | inactive | inactive | inactive | inactive | inactive | inactive | inactive | inactive |  | inactive |  | 
15 | N#Cc1ccc(C/C(=N/NC(=O)Nc2ccc(OC(F)(F)F)cc2)c2cccc(C(F)(F)F)c2)cc1 | inactive | inactive | inactive | inactive | inactive | inactive | inactive | inactive | inactive | inactive | inactive | inactive | inactive | inactive | inactive | inactive | inactive | inactive | 
